Experimental findings from PubChem BioAssay (Tox21) are described below.

Molecules are shown by their SMILES. Values joined by “and” are separate entries in the source; they are usually repeats but may differ in a detail not shown here. Identical values can stand only once. Results filed as inconclusive are left out. Some structures have more than one record in an assay (separate samples or runs), and their calls can disagree. Active and inactive are the calls of the source. Unless noted, calls follow the shape of the dose curve; as a rule, active = well fitted curve in the direction sought with a large enough effect in the repeat runs; inconclusive = weak or mixed curves; inactive = no such curve, though single readings can be large; an effect the other way counts as inactive or inconclusive.

A short description of assay [1]: qHTS assay to identify small molecule that activate the aryl hydrocarbon receptor (AhR) signaling pathway - cell viability counter screen (AID 743086). Also: nearly all actives have a fitted effect of over 45% in size. Also: potency is read from the fitted curve at half-maximal effect. The following applies: HepG2-AhR-luc viability, CellTiter-Fluor, 24 h; series mostly up to 70.3 µM. Summed up: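 Cytotoxicity counter screen: CellTiter-Fluor signal (30 min, 37 C) in 4000 HepG2 cells/well carrying the DRE-luciferase reporter, following 24 h compound exposure at 37 C.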
On the technique in general: qHTS replaces the single test concentration by a dilution series.

Assay [2] can be described thus: qHTS assay to identify small molecule antagonists of the peroxisome proliferator-activated receptor gamma (PPARg) signaling pathway - cell viability counter screen (AID 743194). Also: nearly all actives have a fitted effect of over 55% in size. Also: potency is read from the fitted curve at half-maximal effect. The following applies: PPARg-bla HEK293H viability, CellTiter-Glo luminescence, 17 h, co-treated with 50 nM rosiglitazone; series mostly up to 62.6 µM. Put shortly: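 Viability was measured as CellTiter-Glo luminescence in GeneBLAzer PPARg UAS-bla HEK293H cells. These cells had been exposed 17 h at 37 C to compounds together with rosiglitazone at 50 nM final, with the beta-lactamase readout taken in the same wells.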

Assay [3] in a line: qHTS assay for small molecule agonists of the antioxidant response element (ARE) signaling pathway (AID 743202; active = well fitted activation curve with a large enough effect in the signal ratio in the repeat runs, not every such curve was filed as active; the % refers to the signal ratio; also: potency is read from the fitted curve at half-maximal effect). The following applies: HepG2 ARE-bla reporter, beta-lactamase FRET, 16 h; series mostly up to 73.3 µM. Put shortly:
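After 16 hours of compound treatment at 37 C, HepG2 cells with a stably integrated ARE-driven beta-lactamase reporter were loaded 2 hours at room temperature with LiveBLAzer B/G FRET substrate and fluorescence intensity measured.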

Assay [4] can be described thus: qHTS assay for small molecule agonists of the antioxidant response element (ARE) signaling pathway - cell viability counter screen (AID 743203; calls by dose curve; also: nearly all actives have a fitted effect of over 55% in size; also: potency is read from the fitted curve at half-maximal effect). The following applies: ARE-bla HepG2 viability, CellTiter-Glo luminescence, 16 h; series mostly up to 73.3 µM. Summed up:
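ATP content via CellTiter-Glo luminescence served as the viability measure. Cells: ARE-bla HepG2, 2,000 per well. Exposure: 16 hrs, 37C/5% CO2.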

A short description of assay [5]: qHTS assay for small molecule activators of the heat shock response signaling pathway - cell viability counter screen (AID 743209). Also: nearly all actives have a fitted effect of over 50% in size. Also: potency is read from the fitted curve at half-maximal effect. The following applies: HSE-bla HeLa viability, CellTiter-Glo luminescence, 5 h; series mostly up to 62.6 µM. Put shortly:
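Compounds dissolved in DMSO were added to overnight-plated HSE-bla HeLa cells and left 5 h at 37 C. Cell viability was quantified by luminescence using CellTiter-Glo.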

Assay [6] in a line: qHTS assay for small molecule activators of the heat shock response signaling pathway (AID 743210; active = well fitted activation curve with a large enough effect in the signal ratio in the repeat runs, with a control signal flat, not every such curve was filed as active; the % refers to the signal ratio). The following applies: HeLa HSE-bla reporter, beta-lactamase ratio, 5 h; series mostly up to 62.6 µM. Put shortly:
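Compound exposure lasted 5 h at 37 C in HeLa cells carrying a heat-shock-element-driven beta-lactamase reporter. Read-out: fluorescence intensity after 2.5 h room-temperature loading with LiveBLAzer B/G FRET substrate.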

A short description of assay [7]: qHTS assay to identify aromatase inhibitors - cell viability counter screen (AID 743084).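 Also: cells stimulated with testosterone during compound exposure; nearly all actives have a fitted effect of over 55% in size.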 Also: potency is read from the fitted curve at half-maximal effect. The following applies: MCF-7 aro ERE viability, CellTiter-Fluor, 24 h; series mostly up to 70.3 µM.
Assay [8] addresses Aryl hydrocarbon receptor (Homo sapiens) (UniProt P35869). Put plainly: qHTS assay to identify small molecule that activate the aryl hydrocarbon receptor (AhR) signaling pathway (AID 743085). Also: nearly all actives have a fitted effect of over 15% in size. Also: potency is read from the fitted curve at half-maximal effect.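 As to activation: HG2L7.5c1 human HepG2 liver cells with stably integrated DRE-driven firefly reporter.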 The following applies: HepG2 AhR-luc (HG2L7.5c1), luciferase, 24 h; series mostly up to 70.3 µM. Put shortly:
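Reporter assay in engineered HepG2 line HG2L7.5c1, whose plasmid carries twenty dioxin responsive elements upstream of firefly luciferase. Treatment lasted 24 h at 37C; ONE-Glo luminescence gauged induction.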

Assay [9] addresses Peroxisome proliferator-activated receptor gamma (Homo sapiens) (UniProt P37231). Put plainly: qHTS assay to identify small molecule agonists of the peroxisome proliferator-activated receptor gamma (PPARg) signaling pathway (AID 743094; active = well fitted activation curve with a large enough effect in the signal ratio in the repeat runs, not every such curve was filed as active; the % refers to the signal ratio; also: potency is read from the fitted curve at half-maximal effect). The following applies: HEK293H PPARg-UAS-bla, beta-lactamase FRET ratio, 17 h; series mostly up to 57 µM. Put shortly:
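Agonism was assessed in a beta-lactamase reporter system, HEK293H cells with a stably integrated UAS-bla construct under PPARg control; the 17 h treatment at 37C preceded a 1 h room-temperature FRET substrate read.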

Assay [10] shares this target. Put plainly: qHTS assay to identify small molecule antagonists of the peroxisome proliferator-activated receptor gamma (PPARg) signaling pathway (AID 743191; calls by dose curve; also: nearly all actives have a fitted effect of over 30% in size; also: potency is read from the fitted curve at half-maximal effect). The following applies: HEK293H PPARg-UAS-bla, beta-lactamase ratio, antagonist, 17 h; series mostly up to 62.6 µM. Put shortly: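 Beta-lactamase reporter under UAS control in HEK293H PPARg-bla cells; compound treatment 17 h at 37C. Read-out: fluorescence intensity after 1 h room-temperature incubation with LiveBLAzer B/G FRET substrate.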

Sequence of Aryl hydrocarbon receptor (Homo sapiens) (P35869 whole entry, looked up): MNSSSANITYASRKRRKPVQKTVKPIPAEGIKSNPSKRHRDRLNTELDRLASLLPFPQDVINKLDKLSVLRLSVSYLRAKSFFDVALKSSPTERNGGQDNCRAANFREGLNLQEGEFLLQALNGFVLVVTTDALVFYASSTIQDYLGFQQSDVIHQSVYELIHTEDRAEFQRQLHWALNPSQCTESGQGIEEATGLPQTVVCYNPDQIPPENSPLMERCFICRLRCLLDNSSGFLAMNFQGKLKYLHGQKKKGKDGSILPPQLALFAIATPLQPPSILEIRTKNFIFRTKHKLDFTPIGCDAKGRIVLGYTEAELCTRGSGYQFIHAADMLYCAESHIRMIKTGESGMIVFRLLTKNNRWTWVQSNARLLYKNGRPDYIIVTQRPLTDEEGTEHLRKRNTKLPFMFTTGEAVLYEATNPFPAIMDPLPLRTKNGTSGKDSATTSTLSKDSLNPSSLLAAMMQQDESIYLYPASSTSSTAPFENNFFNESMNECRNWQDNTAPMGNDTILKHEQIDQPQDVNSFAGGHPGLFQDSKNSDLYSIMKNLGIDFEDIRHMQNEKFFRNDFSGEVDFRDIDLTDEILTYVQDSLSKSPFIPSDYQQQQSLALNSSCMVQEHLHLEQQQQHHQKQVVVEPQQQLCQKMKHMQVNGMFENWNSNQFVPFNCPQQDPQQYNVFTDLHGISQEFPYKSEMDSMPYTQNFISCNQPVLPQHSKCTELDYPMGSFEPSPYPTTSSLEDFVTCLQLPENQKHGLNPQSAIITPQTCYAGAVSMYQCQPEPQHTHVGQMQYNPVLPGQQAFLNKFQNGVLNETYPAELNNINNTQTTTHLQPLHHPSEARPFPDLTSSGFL
Sequence of Peroxisome proliferator-activated receptor gamma (Homo sapiens) (P37231 whole entry, looked up): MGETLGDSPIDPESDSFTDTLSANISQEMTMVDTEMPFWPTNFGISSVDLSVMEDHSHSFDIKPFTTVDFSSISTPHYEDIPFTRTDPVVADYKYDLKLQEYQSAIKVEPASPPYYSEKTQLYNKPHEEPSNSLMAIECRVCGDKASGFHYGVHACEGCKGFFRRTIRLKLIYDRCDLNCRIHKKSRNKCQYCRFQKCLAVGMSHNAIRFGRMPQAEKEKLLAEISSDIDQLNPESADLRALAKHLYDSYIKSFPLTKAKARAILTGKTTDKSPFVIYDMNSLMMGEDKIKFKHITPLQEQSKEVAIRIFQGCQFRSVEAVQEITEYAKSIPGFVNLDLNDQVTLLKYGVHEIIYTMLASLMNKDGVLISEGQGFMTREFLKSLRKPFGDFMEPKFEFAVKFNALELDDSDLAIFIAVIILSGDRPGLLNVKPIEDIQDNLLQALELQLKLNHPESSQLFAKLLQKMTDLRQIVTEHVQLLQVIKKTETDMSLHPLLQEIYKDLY

Turning to `C/C=C/C(=O)O`, the Potency result in assay [1], in [2], in [3], in assay [4], in [5] and in [6] was “inactive” in each case.
As for `C=C(C)C1CC=C(C)CC1` (stereo not given), the Potency entry in assay [7], in [8], in [1], in [2], in [3] and in assay [4] was “inactive” throughout. The Potency entry in assay [5] and in assay [6] was “inactive” each time.
For the compound `C[C@]12CCC(=O)C=C1CC[C@@H]1[C@@H]2C(=O)C[C@@]2(C)[C@H]1CC[C@]2(O)C(=O)CO`, the Potency result in [7], in assay [8], in assay [1], in assay [2], in assay [3] and in [4] was “inactive” each time. Besides, the Potency entry in assay [5] and in assay [6] was “inactive” in each case.
For the compound `COC(=O)CCC(=O)OC`, the Potency result in assay [7], in assay [1], in assay [9], in assay [10], in assay [2] and in assay [3] was “inactive” in each case. Besides, the Potency entry in assay [4] and in assay [5] was “inactive” in each case.
Turning to `Cc1ccc(C(=O)c2cc(O)c(O)c([N+](=O)[O-])c2)cc1`, the Potency entry in assay [7], in assay [8], in assay [1], in assay [5] and in assay [6] was “inactive” each time. The Potency in assay [4] was 9.69 µM (active).
As to `O=C(/C=C/C=C/c1ccc2c(c1)OCO2)N1CCCCC1`, the Potency result in [7], in [1], in [2], in [4], in assay [5] and in assay [6] was “inactive” in each case. The Potency in assay [8] was 612 nM (active) and 2.17 µM (active); in assay [10], 43.7 µM (active).
As to `c1cc(N(CC2CO2)CC2CO2)ccc1OCC1CO1` (stereo not given), the Potency in assay [7] is 27.3 µM (active); in assay [3], 27.3 µM (active) and 19.3 µM (active). For the same compound, the Potency result in [8] and in [4] was “inactive” throughout.
For `Cc1c(C(N)=O)cc([N+](=O)[O-])cc1[N+](=O)[O-]`, the Potency entry in assay [7], in assay [8], in assay [1], in assay [2], in assay [3] and in assay [4] was “inactive” each time. Also, in assay [5], the Potency entry is “inactive”.
As for `c1ccc2c(c1)Oc1ccccc1S2`, the Potency result in assay [7], in assay [1], in assay [3], in assay [4], in [5] and in assay [6] was “inactive” throughout.
For `CCCc1c(OCCCCc2nn[nH]n2)ccc(C(C)=O)c1O`, the Potency result in assay [7], in assay [1], in assay [2], in assay [4], in assay [5] and in assay [6] was “inactive” throughout. Besides, the Potency in assay [9] was 2.19 µM (active); in assay [10], 8.71 µM (active).
Take `c1ccc2c(c1)c1cccc3ccc4cccc2c4c31`: the Potency result in assay [7], in assay [8], in [1], in assay [2], in assay [4] and in assay [5] was “inactive” each time. Further, in [6], the Potency result is “inactive”. Also, in assay [3], the Potency was 60.7 µM (active).
For `Oc1ccc(O)cc1`, in [7], the Potency result was “inactive and 54.2 µM (active)”. Moreover, the Potency result in assay [1], in assay [2], in assay [4], in assay [5] and in assay [6] was “inactive” in each case.
For the compound `O=C(OCc1ccccc1)c1ccccc1O`, the Potency result in assay [7], in assay [8], in assay [1], in assay [2], in assay [3] and in assay [4] was “inactive” throughout. Also, the Potency result in assay [5] and in [6] was “inactive” each time.
With `O=CCCCC=O`, the Potency entry in [7], in [1], in assay [2], in [4] and in [6] was “inactive” in each case. The Potency entry in assay [9] is “inactive and 53 µM (active)”; in [3] it was 52.5 µM (active) and inactive; in assay [5], 47.2 µM (active) and inactive.
As to `O=C(Nc1ccc([N+](=O)[O-])cc1Cl)c1cc(Cl)ccc1O`, the Potency entry in [7], in assay [1] and in [3] was “inactive” each time. Moreover, the Potency in [8] is 211 nM (active); in [2] it was 123 nM (active) and 461 nM (active); in assay [5] it was 309 nM (active).
With `O=C1OC2(c3cc(Br)c(O)c(Br)c3Oc3c2cc(Br)c(O)c3Br)c2c(Cl)c(Cl)c(Cl)c(Cl)c21`, the Potency in assay [7] is 4.86 µM (active) and 8.31 µM (active); in [1], 9.7 µM (active) and 5.88 µM (active). Besides, the Potency entry in assay [8], in [2], in assay [3], in assay [4] and in assay [5] was “inactive” in each case.
Turning to `CC(C)CC(C)(O)C#CC(C)(O)CC(C)C` (stereo not given), the Potency result in assay [7], in [8], in [1], in assay [2], in assay [3] and in [4] was “inactive” throughout. Further, the Potency result in [5] and in assay [6] was “inactive” each time.
With `CN(C)c1nc(N(C)C)nc(N(C)C)n1`, the Potency entry in assay [1], in [2], in assay [3], in [4], in assay [5] and in [6] was “inactive” in each case.
For the compound `CN(C)CCC=C1c2ccccc2CCc2ccccc21`, the Potency entry in [7], in assay [8], in assay [10], in assay [4], in assay [5] and in assay [6] was “inactive” each time. Besides, in assay [1], the Potency was 48.6 µM (active).
For `COC(=O)C1=C(C)NC(C)=C(C(=O)OCCN(C)Cc2ccccc2)C1c1cccc([N+](=O)[O-])c1` (stereo not given), the Potency in assay [7] was 21.1 µM (active) and 54.2 µM (active); in [2] it was 24.4 µM (active) and 33.5 µM (active); in assay [4], 24.2 µM (active) and 26.6 µM (active). Moreover, the Potency result in assay [8] and in assay [5] was “inactive” throughout.
Take `CCCCC/C=C/C=C/C=O`: the Potency result in assay [7], in [8], in [1], in assay [4] and in [5] was “inactive” in each case. For the same compound, in assay [2], the Potency is 38.6 µM (active) and 38.9 µM (active).
For `Cc1cccc(N(C)C(=S)Oc2ccc3ccccc3c2)c1`, the Potency result in [7], in assay [1], in assay [9], in assay [2], in assay [4] and in assay [5] was “inactive” each time. For the same compound, the Potency entry in assay [6] was “inactive”.
In the case of `COc1c(Cl)c(Cl)c(Cl)c(Cl)c1Cl`, the Potency entry in assay [7], in [8], in assay [1], in [2], in assay [3] and in [4] was “inactive” throughout. The Potency entry in [5] and in [6] was “inactive” each time.
As for `CN(C)C(=N)N=C(N)N`, the Potency entry in assay [7], in [1], in assay [2], in assay [3], in assay [4] and in assay [5] was “inactive” in each case.
On to `O=P(O)(O)O`, for which the Potency entry in [7], in assay [8], in assay [1], in assay [2], in assay [4] and in assay [5] was “inactive” throughout. The Potency result in [6] was “inactive”.
In the case of `CC(C)OC(=O)C(C)(C)Oc1ccc(C(=O)c2ccc(Cl)cc2)cc1`, the Potency entry in [8], in assay [1], in assay [2], in [4], in assay [5] and in [6] was “inactive” each time.
For `OC[C@H]1O[C@@H]2O[C@H]3[C@H](O)[C@@H](O)[C@@H](O[C@H]4[C@H](O)[C@@H](O)[C@@H](O[C@H]5[C@H](O)[C@@H](O)[C@@H](O[C@H]6[C@H](O)[C@@H](O)[C@@H](O[C@H]7[C@H](O)[C@@H](O)[C@@H](O[C@H]8[C@H](O)[C@@H](O)[C@@H](O[C@H]1[C@H](O)[C@H]2O)O[C@@H]8CO)O[C@@H]7CO)O[C@@H]6CO)O[C@@H]5CO)O[C@@H]4CO)O[C@@H]3CO`, the Potency entry in assay [1], in assay [2], in assay [3], in assay [4], in assay [5] and in assay [6] was “inactive” throughout.
Regarding `Nc1ncn([C@@H]2O[C@H](CO)[C@@H](O)[C@H]2O)c(=O)n1`, the Potency entry in [8], in [10], in [2], in assay [4], in [5] and in assay [6] was “inactive” in each case. Further, the Potency in [1] was 5.31 µM (active); in assay [3], 1.54 µM (active) and 2.66 µM (active).
With `CCCCc1oc2ccccc2c1C(=O)c1cc(I)c(OCCN(CC)CC)c(I)c1`, the Potency result in assay [7] was “inactive and 43.6 µM (active)”; in assay [2], 13.9 µM (active); in [4], 34.6 µM (active). Further, the Potency result in assay [1] and in assay [5] was “inactive” throughout.
Take `Nc1ccc(Nc2ccccc2)cc1`: the Potency in [7] is 61.1 µM (active) and inactive. The Potency result in [8], in [9], in [10], in assay [2], in [4] and in assay [5] was “inactive” throughout. Also, the Potency result in assay [6] is “inactive”.
